This note sets out measurements from the antibiotic and cytotoxicity screens of Wong et al. (2023).

Hit rate of the full screen: of about 39,000 compounds, about 500 (1.3%) were called active. The full list was thinned out, with actives kept by preference.

This assay deals with S. aureus RN4220. Kind of assay: growth inhibition call (relative growth <= 0.2). The note with it: 50 µM.
Consider `O=c1c2ccccc2oc2ccccc12`, for which the growth inhibition call is “inactive”.

For the compound `CCC(C)CCCCC(=O)NC(CCN)C(=O)NC(C(=O)NC(CCN)C(=O)NC1CCNC(=O)C(C(C)O)NC(=O)C(CCN)NC(=O)C(CCN)NC(=O)C(CC(C)C)NC(=O)C(Cc2ccccc2)NC(=O)C(CCN)NC1=O)C(C)O.O=S(=O)(O)O` (centres undefined), the growth inhibition call was “active”.

Turning to `C[C@H]1CN([C@@H](C)CO)C(=O)Cc2cc(NS(=O)(=O)c3cn(C)cn3)ccc2O[C@H]1CN(C)C(=O)NC1CCCCC1`, the growth inhibition call is “inactive”.

For the compound `COc1ccc(CN(C)C[C@@H]2OCCCC[C@H](C)Oc3ccc(NC(=O)CCC(F)(F)F)cc3C(=O)N([C@H](C)CO)C[C@H]2C)cc1`, the growth inhibition call is “inactive”.

As for `C#CC[C@H](c1nc2cc(Cl)ccc2c(=O)n1Nc1ccccc1)N(CCCN)C(=O)c1cccc(Cl)c1F`, the growth inhibition call was “active”.

On to `CCCN1C[C@H](C)[C@@H](O)[C@](C)(O)[C@@H](CC)OC(=O)[C@H](C)[C@@H](O[C@H]2C[C@@](C)(OC)[C@@H](O)[C@H](C)O2)[C@H](C)[C@@H](O[C@@H]2O[C@H](C)C[C@H](N(C)C)[C@H]2O)[C@](C)(O)C[C@H]1C`, for which the growth inhibition call is “active”.

In the case of `C[C@H]1CN([C@@H](C)CO)C(=O)c2cccc(NC(=O)Nc3ccc(C(F)(F)F)cc3)c2O[C@@H]1CN(C)C(=O)Nc1ccccc1`, the growth inhibition call was “active”.

Turning to `COc1ccc(S(=O)(=O)Nc2ccc3c(c2)C(=O)N([C@@H](C)CO)C[C@@H](C)[C@H](CN(C)Cc2ccc(C(F)(F)F)cc2)OCCCC[C@H](C)O3)cc1`, the growth inhibition call is “inactive”.

In the case of `CON=C(C(=O)NC1C(=O)N2C(C(=O)[O-])=C(COC(C)=O)CSC12)c1csc(N)n1.[Na+]` (centres undefined), the growth inhibition call is “active”.

On to `O=C(C[C@H]1CC[C@H]2[C@@H](COC[C@H](O)CN2C(=O)Nc2ccc(C(F)(F)F)cc2)O1)NCc1ccncn1`, for which the growth inhibition call was “inactive”.

With `O=C(C[C@H]1CC[C@@H]2[C@H](COC[C@H](O)CN2C(=O)Nc2ccc(C(F)(F)F)cc2)O1)NCCc1ccncc1`, the growth inhibition call is “active”.

In the case of `O=C(C[C@@H]1CC[C@H]2[C@@H](COC[C@H](O)CN2S(=O)(=O)c2ccccc2)O1)N1CCOCC1`, the growth inhibition call was “inactive”.

For `CC(=O)O[C@H]1C[C@@]2(C)[C@@H](C[C@@H](O)[C@@H]3[C@@]4(C)CC[C@@H](O)[C@@H](C)[C@@H]4CC[C@@]32C)/C1=C(/CCC=C(C)C)C(=O)O`, the growth inhibition call was “active”.

For `COc1ccc2ccccc2c1-c1c(OC)ccc2ccccc12`, the growth inhibition call was “inactive”.

`C[C@H](CO)N1C[C@H](C)[C@@H](CN(C)C(=O)Nc2ccc(C(F)(F)F)cc2)Oc2c(NC(=O)Nc3ccccc3)cccc2C1=O`: the growth inhibition call was “inactive”.

For `Cn1cnc(S(=O)(=O)N2C[C@H](O)COC[C@H]3O[C@H](CC(=O)NC4CCC4)CC[C@@H]32)c1`, the growth inhibition call was “inactive”.

As for `COc1ccc(NC(=O)Nc2ccc3c(c2)C(=O)N([C@@H](C)CO)C[C@H](C)[C@@H](CN(C)S(=O)(=O)c2ccc(Cl)cc2)OCCCC[C@H](C)O3)cc1`, the growth inhibition call was “inactive”.

Take `COc1ccc(S(=O)(=O)N2C[C@@H](O)COC[C@H]3O[C@@H](CC(=O)N[C@H]4CCN(Cc5ccccc5)C4)CC[C@@H]32)cc1`: the growth inhibition call is “inactive”.

Consider `COc1ccc2c3c([nH]c2c1)[C@H](CO)N(C[C@]13CN(CCc2ccccc2)C1)C(=O)CN1CCOCC1`, for which the growth inhibition call was “inactive”.

As to `NCC1OC(OC2C(N)CC(N)C(OC3OC(CO)C(O)C(N)C3O)C2O)C(O)C(O)C1O.O=S(=O)(O)O` (centres undefined), the growth inhibition call is “inactive”.

As to `CC[C@H](C)[C@H](N)C1=N[C@H](C(=O)N[C@@H](CC(C)C)C(=O)N[C@H](CCC(=O)O)C(=O)N[C@H](C(=O)N[C@H]2CCCCNC(=O)[C@H](CC(N)=O)NC(=O)[C@@H](CC(=O)O)NC(=O)[C@H](Cc3cnc[nH]3)NC(=O)[C@@H](Cc3ccccc3)NC(=O)[C@H]([C@@H](C)CC)NC(=O)[C@@H](CCCN)NC2=O)[C@@H](C)CC)CS1`, the growth inhibition call is “active”.

Consider `C[C@H](CO)N1C[C@H](C)[C@H](CN(C)Cc2ccc(C(=O)Nc3ccccc3N)cc2)Oc2ccc(NC(=O)Nc3ccc(C(F)(F)F)cc3)cc2CC1=O`, for which the growth inhibition call is “inactive”.

As to `CO[C@H]1CN(C)C(=O)c2ccc(NS(=O)(=O)c3ccccc3C)cc2OC[C@@H](C)N(S(C)(=O)=O)C[C@@H]1C`, the growth inhibition call is “inactive”.

`CCC1OC(=O)CC(O)C(C)C(OC2OC(C)C(OC3CC(C)(O)C(O)C(C)O3)C(N(C)C)C2O)C(CC=O)CC(C)C(=O)C=CC(C)=CC1COC1OC(C)C(O)C(OC)C1OC.O=C(O)C(O)C(O)C(=O)O` (centres undefined): the growth inhibition call is “active”.

Take `OCc1c[nH]c2ccccc12`: the growth inhibition call was “inactive”.

For `CC(C)NC(=O)Nc1ccc2c(c1)CC(=O)N([C@H](C)CO)C[C@@H](C)[C@@H](CN(C)C(=O)NC1CCCCC1)O2`, the growth inhibition call is “inactive”.

In the case of `CC(Cc1cccc(C(F)(F)F)c1)NCCOC(=O)c1ccccc1.Cl` (centres undefined), the growth inhibition call is “inactive”.

Consider `CC(C)NC(=O)N(C)C[C@@H]1Oc2ccc(NC(=O)Cc3ccccc3)cc2CC(=O)N([C@@H](C)CO)C[C@H]1C`, for which the growth inhibition call was “inactive”.

With `C[C@@H]1CCCCO[C@H](CN(C)Cc2ccc(C(F)(F)F)cc2)[C@@H](C)CN([C@@H](C)CO)C(=O)c2cc(NS(=O)(=O)c3cn(C)cn3)ccc2O1`, the growth inhibition call was “inactive”.

`COc1ccc([C@@H](NC(=O)C2CCN(Cc3ccc(Oc4ccccc4)cc3)CC2)c2ccccn2)cc1`: the growth inhibition call is “inactive”.

Turning to `C[C@H]1CCCCO[C@H](CN(C)S(=O)(=O)c2ccc(F)cc2)[C@@H](C)CN([C@@H](C)CO)C(=O)c2cc(NS(C)(=O)=O)ccc2O1`, the growth inhibition call is “inactive”.

Regarding `CO[C@@H]1CN(C)C(=O)c2ccc(NC(=O)Nc3ccc(F)cc3)cc2OC[C@@H](C)N(C(=O)c2ccc(F)cc2)C[C@H]1C`, the growth inhibition call is “inactive”.

Consider `C=C(NC(=O)C(=C)NC(=O)c1csc(C2=N[C@H]3c4csc(n4)[C@H]4NC(=O)c5csc(n5)[C@H](C(C)(O)[C@@H](C)O)NC(=O)[C@H]5CSC(=N5)C(=CC)NC(=O)[C@H]([C@@H](C)O)NC(=O)c5csc(n5)[C@]3(CC2)NC(=O)[C@H](C)NC(=O)C(=C)NC(=O)[C@H](C)NC(=O)[C@H]([C@H](C)CC)N[C@@H]2C=Cc3c([C@H](C)O)cc(nc3[C@H]2O)C(=O)O[C@@H]4C)n1)C(N)=O` (some centres undefined), for which the growth inhibition call is “inactive”.

`NCCC(O)C(=O)NC1CC(N)C(OC2OC(CN)C(O)C(O)C2O)C(O)C1OC1OC(CO)C(O)C(N)C1O.O` (centres undefined): the growth inhibition call is “inactive”.

Take `COc1ccc2c(c(Br)c(C(=O)O)n2CCCOc2cccc3ccccc23)c1-c1ccccc1C`: the growth inhibition call is “active”.

Take `CC(C)NC(=O)Nc1ccc2c(c1)C(=O)N([C@H](C)CO)C[C@@H](C)[C@H](CN(C)C(=O)C1CCCCC1)OCCCC[C@H](C)O2`: the growth inhibition call was “inactive”.

With `CC(C)NC(=O)N(C)C[C@H]1Oc2ccc(NC(=O)Cc3ccccc3)cc2C(=O)N([C@H](C)CO)C[C@@H]1C`, the growth inhibition call is “inactive”.

For the compound `COc1ccc(C)cc1S(=O)(=O)NCCO`, the growth inhibition call was “inactive”.

On to `Cc1ccc(S(=O)(=O)Nc2cccc3c2O[C@H](CN(C)Cc2ccc(C(F)(F)F)cc2)[C@H](C)CN([C@@H](C)CO)C3=O)cc1`, for which the growth inhibition call is “inactive”.

For `COc1cccc(S(=O)(=O)N(C)C[C@H]2OCc3cn(nn3)CCCC(=O)N([C@H](C)CO)C[C@@H]2C)c1`, the growth inhibition call was “inactive”.

Turning to `O=C(N[C@@H](c1ccc(-c2ccccc2)cc1)c1cnccn1)C1CCN(Cc2cccc(C(F)(F)F)c2)CC1`, the growth inhibition call is “inactive”.

Regarding `Cc1cc(Cl)cc2sc(N(Cc3ccccn3)C(=O)c3ccc(S(=O)(=O)N4CCCC4)cc3)nc12`, the growth inhibition call is “inactive”.

In the case of `C[C@@H]1CCCCO[C@@H](CN(C)Cc2ccncc2)[C@H](C)CN([C@H](C)CO)C(=O)c2cc(NC(=O)NC3CCCCC3)ccc2O1`, the growth inhibition call was “inactive”.

As to `COCC#Cc1ccc([C@H]2[C@H]3CN(C(=O)c4ccncc4)CC(=O)N3[C@H]2CO)cc1`, the growth inhibition call was “inactive”.

Consider `Cc1ccc(S(=O)(=O)N(C)C[C@H]2Oc3ccc(NC(=O)Nc4cccc5ccccc45)cc3C(=O)N([C@@H](C)CO)C[C@H]2C)cc1`, for which the growth inhibition call is “inactive”.

In the case of `C[C@@H]1CN([C@@H](C)CO)C(=O)c2cc(NC(=O)Nc3ccc(C(F)(F)F)cc3)ccc2O[C@@H](C)CCCCO[C@@H]1CN(C)S(=O)(=O)c1cn(C)cn1`, the growth inhibition call is “inactive”.

With `C[C@@H]1CCCCO[C@H](CN(C)C(=O)Nc2ccccc2)[C@H](C)CN([C@H](C)CO)C(=O)c2cc(NS(=O)(=O)c3ccc(Cl)cc3)ccc2O1`, the growth inhibition call was “inactive”.

On to `CO[C@@H]1CN(C)C(=O)c2cc(NS(=O)(=O)c3ccccc3C)ccc2OC[C@@H](C)N(S(C)(=O)=O)C[C@H]1C`, for which the growth inhibition call is “inactive”.

For the compound `C[C@H]1CN([C@@H](C)CO)C(=O)c2cc(NC(=O)Nc3ccc(C(F)(F)F)cc3)ccc2O[C@@H]1CN(C)CC1CCCCC1`, the growth inhibition call was “inactive”.

`CON=C(C(=O)NC1C(=O)N2C(C(=O)O)=C(C[N+]3(C)CCCC3)CSC12)c1csc(N)n1.[Cl-]` (centres undefined): the growth inhibition call was “active”.

On to `C[C@@H]1CN([C@H](C)CO)C(=O)c2cccc(NS(C)(=O)=O)c2O[C@H]1CN(C)Cc1ccc(C(=O)O)cc1`, for which the growth inhibition call is “inactive”.

For the compound `CCCNC(=O)N(C)C[C@H]1Oc2cc(-c3ccccc3F)ccc2S(=O)(=O)N([C@@H](C)CO)C[C@H]1C`, the growth inhibition call was “inactive”.

As for `CC(=O)N(C)C[C@H]1Oc2ncc(C#C[C@H](C)O)cc2C(=O)N([C@H](C)CO)C[C@H]1C`, the growth inhibition call was “inactive”.

Turning to `CC[C@@H]1OC(=O)[C@H](C)[C@@H](O[C@H]2C[C@@](C)(OC)[C@@H](O)[C@H](C)O2)[C@H](C)[C@@H](O[C@@H]2O[C@H](C)C[C@H](N(C)C)[C@H]2O)[C@](C)(O)C[C@@H](C)/C(=N\OCOCCOC)[C@H](C)[C@@H](O)[C@]1(C)O`, the growth inhibition call is “active”.

Consider `C[C@@H]1CCCCO[C@@H](CN(C)C(=O)Nc2ccc(C(F)(F)F)cc2)[C@H](C)CN([C@H](C)CO)C(=O)c2cc(N(C)C)ccc2O1`, for which the growth inhibition call was “inactive”.

As to `Cl.Cl.N=C(NCCCCCCNC(=N)NC(=N)Nc1ccc(Cl)cc1)NC(=N)Nc1ccc(Cl)cc1`, the growth inhibition call is “active”.

Turning to `CC(=O)c1c(O)c(C)c(O)c2c1OC1=CC(=O)C(C(C)=O)C(=O)C12C` (centres undefined), the growth inhibition call is “active”.

For `C[C@@H]1CN([C@H](C)CO)C(=O)CCCn2nncc2CO[C@H]1CN(C)C(=O)Nc1ccc(C(F)(F)F)cc1`, the growth inhibition call is “active”.

In the case of `CC(=CC(=O)OCCCCCCCCC(=O)O)CC1OCC(CC2OC2C(C)C(C)O)C(O)C1O` (centres undefined), the growth inhibition call was “active”.
